From PubChem BioAssay (EPA / NIEHS)
Results filed as inconclusive are left out. Active and inactive are the calls of the source. How the source made its calls, unless noted: active means hit-call score of the fitted dose curve at least 0.9, where 1 is the maximum; inconclusive means response in the unintended direction; inactive means score below 0.9.

How the values were obtained:
[1] = TOX21_p53_BLA_p3_viability: Viability Assessment in the Tox21 HCT-116 p53 Agonism Beta-lactamase Assay, Phase 3 (AID 2283593);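 further: cells exposed to compound for 16 h before reading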
How it was run: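 HCT-116 cells (4000/well) rested 5 h at 37C, then got DMSO compounds by pin tool (217-fold dilution) for 16 h at 37C, 5% CO2. After the bla read, CellTiter-Glo was added and luminescence read at 30 min, room temperature.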

[2] = molecular target: Cellular tumor antigen p53 (Homo sapiens) (UniProt P04637); experiment: TOX21_p53_BLA_p5_ratio: Tox21 HCT-116 p53 Agonism Beta-lactamase Assay, Ratio, Phase 5 (AID 2283599)
Sequence of Cellular tumor antigen p53 (Homo sapiens) (P04637 whole entry, looked up): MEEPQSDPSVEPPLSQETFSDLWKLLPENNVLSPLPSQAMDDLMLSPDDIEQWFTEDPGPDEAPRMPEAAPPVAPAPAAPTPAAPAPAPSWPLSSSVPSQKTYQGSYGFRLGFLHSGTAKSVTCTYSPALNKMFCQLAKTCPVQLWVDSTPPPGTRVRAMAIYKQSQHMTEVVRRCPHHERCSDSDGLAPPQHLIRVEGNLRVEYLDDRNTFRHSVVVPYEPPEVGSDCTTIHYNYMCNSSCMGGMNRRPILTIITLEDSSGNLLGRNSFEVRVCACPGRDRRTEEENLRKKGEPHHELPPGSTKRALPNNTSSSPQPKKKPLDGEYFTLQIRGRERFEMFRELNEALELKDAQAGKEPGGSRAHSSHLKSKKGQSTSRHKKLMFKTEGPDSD
How it was run: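 HCT-116 cells carrying a p53-inducible beta-lactamase reporter were seeded at 4000 cells/well and dosed after 5 h with compound in DMSO (217-fold dilution). After 16 h at 37C, CCF4-AM substrate was added for 2 h, and the 460/530 nm emission ratio was scored as gain-of-signal versus DMSO.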

[3] = molecular target: Cellular tumor antigen p53 (Homo sapiens) (UniProt P04637); experiment: TOX21_p53_BLA_p4_ratio: Tox21 HCT-116 p53 Agonism Beta-lactamase Assay, Ratio, Phase 4 (AID 2283601)
How it was run: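 HCT116 cells carrying an inducible beta-lactamase reporter were plated at 4000 cells/well, rested 5 h, then exposed to compounds in DMSO (217-fold dilution) for 16 h at 37C. CCF4-AM substrate was loaded 2 h at room temperature; 460/530 nm emission ratio scored gain-of-signal versus DMSO.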

[4] = molecular target: Cellular tumor antigen p53 (Homo sapiens) (UniProt P04637); experiment: TOX21_p53_BLA_p3_ratio: Tox21 HCT-116 p53 Agonism Beta-lactamase Assay, Ratio, Phase 3 (AID 2283596)
How it was run: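 HCT116 p53-bla cells (4000/well) given compound in DMSO (217-fold dilution) after 5 h, incubated 16 h at 37C. CCF4-AM substrate 2 h at room temperature; 460/530 nm emission ratio, gain fitted against DMSO.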

[5] = TOX21_p53_BLA_p4_viability: Viability Assessment in the Tox21 HCT-116 p53 Agonism Beta-lactamase Assay, Phase 4 (AID 2283597);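 further: hits lower the luminescence signal meaning cytotoxicity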
How it was run: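 We seeded HCT116 p53 reporter cells at 4000/well and waited 5 h. We then added compounds in DMSO at a 217-fold dilution and incubated for 16 h. Viability was read as CellTiter-Glo luminescence after 30 min at RT.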

[6] = TOX21_p53_BLA_p5_viability: Viability Assessment in the Tox21 HCT-116 p53 Agonism Beta-lactamase Assay, Phase 5 (AID 2283600)
How it was run: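 Compounds, pinned from DMSO at 217-fold dilution, were left on the cells for 16 h. The viability endpoint was ATP content measured by CellTiter-Glo luminescence, where falling signal reflects cytotoxicity.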

[7] = CCTE_Harrill_HTTr_Viability_MCF7: CCTE's 6-hour Cell Viability Assessment for the High-Throughput Transcriptomics (HTTr) Platform, in MCF-7 cells cultured in DMEM + 10% fetal bovine serum, Harrill Lab (AID 2284010; active means hit-call score of the fitted dose curve at least 0.9, where 1 is the maximum; inactive means score below 0.9)
How it was run: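 Cells were dosed with chemicals in an eight-point dilution series, imaged 6 hours later for propidium iodide uptake, and the endpoint was analyzed by bidirectional fitting against DMSO as negative control.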

[8] = CCTE_Harrill_HTTr_Apoptosis_MCF7: CCTE's 6-hour Apoptosis Assessment for the High-Throughput Transcriptomics (HTTr) Platform, in MCF-7 cells cultured in DMEM + 10% fetal bovine serum, Harrill Lab (AID 2284011; active means hit-call score of the fitted dose curve at least 0.9, where 1 is the maximum; inactive means score below 0.9)
How it was run: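 Read-out: CellEvent Caspase 3/7 Green signal by high content imaging, gain-of-signal indicating apoptosis. MCF-7 cells, DMEM + 10% FBS, eight-point dilution series, 6 h exposure. Curves fitted bidirectionally relative to DMSO negative control.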

[9] = CCTE_Harrill_HTTr_CellCount_MCF7: CCTE's Cell Proliferation Assessment for the High-Throughput Transcriptomics (HTTr) Platform, Harrill Lab (AID 2284012);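 further: count of Hoechst-stained nuclei per well by high-content imaging in MCF-7 cells; cells exposed to compound for six hours; intended direction is loss of nuclei count meaning fewer cells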
How it was run: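 Chemicals in eight-point dilution series are added to MCF-7 cells for six hours, nuclei are stained with Hoechst and imaged, and per-well nuclei counts are fitted in both directions relative to DMSO controls.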

[10] = molecular target: PGR (gene 5241) (UniProt P06401); experiment: TOX21_PR_BLA_Followup_Agonist_ratio: Tox21 HEK293 Progesterone Receptor (PR) Agonism Beta-lactamase Follow-Up Assay, Ratio (AID 2283933)
Sequence of PGR (gene 5241) (P06401 whole entry, looked up): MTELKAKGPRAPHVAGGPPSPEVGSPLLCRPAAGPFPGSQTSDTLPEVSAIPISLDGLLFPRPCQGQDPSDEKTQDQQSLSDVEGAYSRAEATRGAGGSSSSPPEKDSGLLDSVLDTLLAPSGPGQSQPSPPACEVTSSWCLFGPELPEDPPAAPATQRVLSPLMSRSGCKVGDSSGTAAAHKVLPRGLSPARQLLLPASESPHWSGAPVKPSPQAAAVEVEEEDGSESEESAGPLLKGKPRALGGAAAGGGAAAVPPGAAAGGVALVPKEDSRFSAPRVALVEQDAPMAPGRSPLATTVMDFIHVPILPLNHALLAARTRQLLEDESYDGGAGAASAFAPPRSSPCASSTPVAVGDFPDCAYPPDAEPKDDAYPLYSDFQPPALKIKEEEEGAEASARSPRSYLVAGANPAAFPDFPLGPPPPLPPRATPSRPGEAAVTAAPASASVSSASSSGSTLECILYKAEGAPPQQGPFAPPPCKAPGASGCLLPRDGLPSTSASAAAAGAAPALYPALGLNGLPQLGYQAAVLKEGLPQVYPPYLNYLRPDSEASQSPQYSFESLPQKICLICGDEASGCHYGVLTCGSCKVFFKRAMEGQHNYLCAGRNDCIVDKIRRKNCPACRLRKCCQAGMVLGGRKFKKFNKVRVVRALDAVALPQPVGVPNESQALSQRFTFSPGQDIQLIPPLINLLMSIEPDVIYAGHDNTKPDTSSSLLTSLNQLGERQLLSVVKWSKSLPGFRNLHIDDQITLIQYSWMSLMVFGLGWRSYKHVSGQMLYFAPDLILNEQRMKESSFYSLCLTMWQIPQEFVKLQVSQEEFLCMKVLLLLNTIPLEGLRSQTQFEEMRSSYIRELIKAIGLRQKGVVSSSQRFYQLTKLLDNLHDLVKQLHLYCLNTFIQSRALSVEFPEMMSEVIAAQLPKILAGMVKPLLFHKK
How it was run: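 HEK293T PR-UAS-bla, 2% CS-FBS; 6 hr preincubation, cpd/DMSO pinned, 16 hr 37C/5% CO2; LiveBLAzer B/G 2 hr RT; FRET ch2/ch1 ratio, agonist direction vs DMSO. Viability by CellTiter-Glo in same wells.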

[11] = molecular target: PGR (gene 5241) (UniProt P06401); experiment: TOX21_PR_BLA_Followup_Antagonist_ratio: Tox21 HEK293 Progesterone Receptor (PR) Antagonism Beta-lactamase Follow-Up Assay, Ratio (AID 2283934)
How it was run: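 HEK293T PR-UAS-bla, 2% CS-FBS; 6 hr plating, then cpd + R5020 (1 nM final), 16 hr 37C/5% CO2. B/G FRET substrate 2 h RT. Ratio ch2/ch1 vs DMSO; CellTiter-Glo viability multiplexed, autofluorescence checked.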

[12] = TOX21_PR_BLA_Followup_Agonist_viability: Viability Assessment in the Tox21 HEK293 Progesterone Receptor (PR) Agonism Beta-lactamase Follow-Up Assay (AID 2283935);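 further: signal loss means lower viability so actives are cytotoxic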
How it was run: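 HEK293T PR-UAS-bla, 3,000 cells/well, 2% CS-FBS; 6 hr pre-incubation; cpd in DMSO, 16 hr 37C; LiveBLAzer 2 hr RT, then CellTiter-Glo 30 min RT, luminescence. Decrease = lost viability.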

[13] = TOX21_PR_BLA_Followup_Antagonist_viability: Viability Assessment in the Tox21 HEK293 Progesterone Receptor (PR) Antagonism Beta-lactamase Follow-Up Assay (AID 2283936);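 further: hits lower the luminescence signal meaning cytotoxicity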
How it was run: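 PR-UAS-bla HEK293T cells (3,000/well, 2% charcoal-stripped FBS) given compound plus R5020 agonist, 16 h at 37C. CellTiter-Glo added after bla read, 30 min at room temperature; luminescence loss indicates cytotoxicity.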

[14] = molecular target: PGR (gene 5241) (UniProt P06401); experiment: TOX21_PR_LUC_Followup_Agonist: Tox21 HEK293 Progesterone Receptor (PR) Agonism Luciferase Follow-Up Assay (AID 2283937; active means hit-call score of the fitted dose curve at least 0.9, where 1 is the maximum; inactive means score below 0.9)
How it was run: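 Cells: HEK293-PR-A-luc, 3,000/well, 10% charcoal-stripped FBS assay medium. Compound added after 5 h; 16 h, 37C, 0% CO2. ONE-Glo luciferase, luminescence. Positive fit vs DMSO.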

[15] = molecular target: PGR (gene 5241) (UniProt P06401); experiment: TOX21_PR_LUC_Followup_Antagonist: Tox21 HEK293 Progesterone Receptor (PR) Antagonism Luciferase Follow-Up Assay (AID 2283938);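 further: curve fitted upward as signal gain over DMSO baseline despite antagonist label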
How it was run: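 Luminescence from ONE-Glo reagent, measured after 30 min at room temperature, served as readout. Cells (HEK293 carrying PR-A-luc) had been treated 16 h at 37C with DMSO-dissolved compounds. Activity was fitted against DMSO controls.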

[16] = TOX21_PR_LUC_Followup_Antagonist_viability: Viability Assessment in the Tox21 HEK293 Progesterone Receptor (PR) Antagonism Luciferase Follow-Up Assay (AID 2283940)
How it was run: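 Multiplexed viability counter-screen: after 5 days in charcoal-stripped-FBS medium, HEK293-PR-A-luc cells are plated, pinned with DMSO-dissolved compounds for 16 h at 37C, and ATP content is quantified luminescently via CellTiter-Glo.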

[17] = TOX21_PR_LUC_Followup_Agonist_viability: Viability Assessment in the Tox21 HEK293 Progesterone Receptor (PR) Agonism Luciferase Follow-Up Assay (AID 2283941);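 further: loss of signal means cytotoxicity so actives lower viability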
How it was run: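 Cells were kept 5 days in charcoal-stripped serum medium before plating HEK293-PR-A-luc at 3,000 cells/well. After 5 h they received DMSO-dissolved compound and incubated 16 h at 37C. Viability was taken from CellTiter-Glo ATP luminescence.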

Measured: outcome

CCCCS(=O)(=O)N[C@@H](Cc1ccc(OCCCCC2CCNCC2)cc1)C(=O)O
inactive: [1] | [2] | [3]

Cc1nnc(C(=O)NC(C)(C)c2nc(C(=O)NCc3ccc(F)cc3)c(O)c(=O)n2C)o1
inactive: [4]

COc1ccc(C2CNC(=O)C2)cc1OC1CCCC1 (configuration not stated)
inactive: [1] | [3]

CO/N=C(\C(=O)N[C@@H]1C(=O)N2C(C(=O)O)=C(CSc3nc(C)c(CC(=O)O)s3)CS[C@H]12)c1csc(N)n1
inactive: [4] | [5] | [2] | [6]

ONc1ccccc1
inactive: [1] | [3]

CCCSSC(CCO)=C(C)N(C=O)Cc1cnc(C)nc1N
inactive: [4] | [5]

CN(C)CCCOc1nn(Cc2ccccc2)c2ccccc12
inactive: [4] | [5]

CCN1CCCC(OC(=O)C(c2ccccc2)c2ccccc2)C1 (configuration not stated)
inactive: [4]

CN=C(NC#N)Nc1ccc(C2=NNC(=O)CC2C)cc1 (configuration not stated)
inactive: [1] | [3]

C1=CCC2CC=CC2C1 (configuration not stated)
inactive: [4] | [5] | [2]

CCCCOCCOC(=O)CCCCCCCCC(=O)OCCOCCCC
inactive: [1] | [3]

Cc1ccc(NC(N)=O)cc1
inactive: [1] | [2] | [3]

[Cl-].[Cl-].[NH-]CC[NH-].[Pt+4]
inactive: [4]

CC(C)CCCC(=O)O
inactive: [4] | [5]

CN(C)CCCSc1ccccc1NC(=O)/C=C/c1ccccc1
inactive: [4] | [5]

CCc1ccc(Br)cc1
inactive: [1] | [3]

CCOC(=O)Nc1ccc2c(c1)N(C(=O)CN(C)C)c1ccccc1CC2
inactive: [1] | [6]

CC(CCc1ccc(O)cc1)NCC(O)c1ccc(O)cc1 (configuration not stated)
inactive: [4]

CN(C)CCN1C(=O)c2ccccc2N(C)c2ccccc21
inactive: [4]

CNc1c2c(nn1C)CCCC2
inactive: [4] | [5] | [2] | [6]

CNC1(C)C2CCC(C2)C1(C)C (configuration not stated)
inactive: [4] | [5] | [2] | [6] | [3]

CCCCNc1c(C(=O)OCC)c(C)nc2c1cnn2CC
inactive: [1] | [6] | [3]

CCCCC/C=C\C/C=C\CCCCCCCC(=O)NC(C)c1ccccc1 (configuration not stated)
inactive: [1] | [2] | [3]

Cc1cccc(C)c1N(CCCc1cccnc1)C(=O)C(C)N (configuration not stated)
inactive: [1] | [2] | [3]

Cn1c(N)nc2nc[nH]c2c1=O
inactive: [1] | [6] | [3]

CN(C)CCCN1c2ccccc2Sc2ccccc21
inactive: [4]

O=C[O][Al]([O]C=O)[O]C=O
inactive: [4] | [5] | [2] | [6] | [3]

CCC(=O)c1cccc(Cl)c1
inactive: [1] | [6] | [3]

CN1CCN2c3ncccc3Cc3ccccc3C2C1 (configuration not stated)
inactive: [4]

CCCCC(CC)COC(=O)CC#N (configuration not stated)
inactive: [1] | [6] | [3] | [7] | [8] | [9]

O=Nc1ccc(NO)cc1
inactive: [4] | [2] | [6] | [3]

C[N+](C)(C)CC(O)CCl (configuration not stated)
inactive: [4] | [5] | [3]

CC(=NCc1ccccc1)c1ccccc1O
inactive: [4] | [2] | [6] | [3]

Cc1cnc(C)c(C)n1
inactive: [4] | [2] | [6] | [3]

CC(=O)Oc1cc(C(C)C)c(OCCN(C)C)cc1C
inactive: [4] | [5] | [3]

O=C(O)C(O)[C@H](O)[C@@H](O)[C@H](O)[C@H](O)CO (some centres not stated)
inactive: [4] | [5] | [2] | [6] | [3]

CN1CCN(C2=Nc3ccccc3Oc3ccc(Cl)cc32)CC1
inactive: [4] | [5] | [2] | [3]

C[C@H](O)C(=O)Nc1c(I)c(C(=O)NC(CO)CO)c(I)c(C(=O)NC(CO)CO)c1I
inactive: [4] | [2] | [6] | [3]

COc1ccc(NS(=O)(=O)c2ccc(N)cc2)nn1
inactive: [4] | [2] | [6] | [3]

CN1CCN(C2=Nc3cc(F)ccc3Cc3ccccc32)CC1
inactive: [4] | [5] | [10] | [11] | [12] | [13] | [14] | [15] | [16] | [17]

Cc1ccccc1C(=O)O
inactive: [4] | [5] | [3]

O=C(COCCOCCOCC(=O)Nc1c(I)cc(I)c(C(=O)O)c1I)Nc1c(I)cc(I)c(C(=O)O)c1I
inactive: [4] | [2] | [6]

Oc1cc(O)cc(O)c1
inactive: [4] | [2] | [6]

Cc1nc2ccccc2s1
inactive: [4] | [5] | [6]
